# From PubChem BioAssay (NCI)
# About 83,000 compounds went through this panel and 20% of them were active in at least one assay; those are over-represented in the sample as a whole.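 96-well plates, one dose, 48 hours. Percent growth reported; active if below 10.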 The source made the active and inactive calls.
# Tested on: NCI-H522 lung
# Experiment: NCI-60 one-dose screen, 48 h (100 = growth as untreated, 0 = no growth, -100 = all killed)
# Conditions: 10 µM unless noted
# Protocol: Growth inhibition of the NCI-H522 human Non-Small Cell Lung tumor cell line is measured as a screen for anti-cancer activity. Cells are grown in 96 well plates and exposed to the test compound for 48 hours. Compounds are tested at a single concentration, which is 10^-5 M for most compounds. The reported endpoint is percent growth (GI% or GIPRCNT), where numbers from 0 - 100% represent growth inhibition, and numbers from -100% - 0 represent cell death. For example, a value of 40 represents 60% growth inhibition. A value of 0 means no net growth occurred over the course of the experiment. A value of -40 indicates 40% of cells at the beginning of the experiment died by the end of the experiment. A value of -100 means all cells are dead at the end of the experiment.
# NCI-60 Human Tumor Cell Lines Screen was performed using the standard one-dose NCI protocol, which is described in more detail at https://dtp.cancer.gov/discovery_development/nci-60/default.htm.
# Compounds with GIPRCNT values below 10 were considered active. Activity score was based on GIPRCNT using the following formula: […]
# Score is 0 for GIPRCNT values of 100 or above, 50 for GIPRCNT values of 0, and 100 for GIPRCNT values of -100.
row,Compound,growth
1,O=C(/C(=C/c1cccc([N+](=O)[O-])c1)c1ccccc1)c1ccccc1,43.8% (inactive)
2,O=C(/C=C/c1ccccc1Cl)c1ccc(O)cc1,58.2% (inactive)
3,NNC(=O)C1CC2c3ccccc3C1c1ccccc12 (stereo not given),87% (inactive)
4,CC(C)(C)c1cc(O)c(O)c(C(C)(C)C)c1,0.232% (active)
5,COc1ccc2c(c1)nc(N)c1c3ccccc3cn21,58.1% (inactive)
6,O=C(Nc1ccc(Oc2ccc(NC(=O)Nc3ccc([N+](=O)[O-])cc3)cc2)cc1)Nc1ccc([N+](=O)[O-])cc1,-15.3% (active)
7,Cc1ccc2c(c1)O/C(=C\c1ccc([N+](=O)[O-])o1)C2=O,-66% (active)
8,CC(=O)Oc1c(C)c(OC(C)=O)c2c(c1C(C)=O)OC1CC(=O)C(C(C)=O)=C(O)C21C (stereo not given),91.1% (inactive)
9,CCCCCCCC/C=C\CCCCCCCCOc1ccccc1CC(=O)NCC[N+]1(C)CCCC1,46.9% (inactive)
10,O=C(Cc1ccccn1)C(F)(F)C(F)(F)C(F)(F)F,111% (inactive)
11,O=C(C(=O)N1CCCCC1)c1ccc(OC2OC(CO)C(O)C(O)C2O)cc1 (stereo not given),85.3% (inactive)
12,CCOC(=O)C1=C(C)N2C(=NC3=C(CCC/C3=C\c3ccc(Cl)cc3)C2c2ccc(Cl)cc2)S1 (stereo not given),58% (inactive)
13,CCN(CC)CCCCNc1c2ccccc2[n+](C)c2c1[nH]c1ccccc12,-84.7% (active)
14,C[C@@H]1CC[C@H]2[C@@H](C)C(O)O[C@@H]3O[C@]4(C)CC[C@@H]1[C@]32OO4 (stereo not given in full),-8.88% (active)
15,CN1COc2ccc3ccccc3c2C1,90.3% (inactive)
16,Cc1ccc(NC(=O)Nc2ccc(-c3cccnc3)cc2N2CCC(CO)CC2)cc1,9.32% (active)
17,NS(=O)(=O)c1ccc(NC2=C(Cl)C(=O)c3ccccc3C2=O)cc1,70.1% (inactive)
18,CCC[C@H](N[C@@H](C)C(=O)N1[C@H](C(=O)O)C[C@@H]2CCCC[C@@H]21)C(=O)OCC,102% (inactive)
19,COc1ccc(-c2cnnn2-c2cc(OC)c3c(c2)OCO3)cc1,-45.2% (active)
20,CC1=CSC2=NCCN12,100% (inactive)

row,Compound,growth
1,Cc1cc(C(C)(C)c2cc(C)c(O)c(CN(C)C)c2)cc(CN(C)C)c1O,85.7% (inactive)
2,CN(C)c1ccc(/C=C\c2ccnc3ccccc23)cc1,-7.89% (active)
3,CN(C)c1nc(N)nc(Cn2c(-c3nonc3N)nc3ccccc32)n1,77.5% (inactive)
4,Cn1cc(-c2csc(-c3c[nH]c4ncccc34)n2)c2cc(F)cnc21,86.8% (inactive)
5,Cc1nc2c(O)cccc2cc1CO,107% (inactive)
6,CCOC(=O)C1=C(COCCN)NC(C)=C(C(=O)OC)C1c1ccccc1Cl (stereo not given),73.3% (inactive)
7,C[C@]12CC[C@@H]3c4ccc(O)cc4CC[C@H]3[C@@H]1CC[C@@H]2NS(=O)(=O)c1cccc(Br)c1,40.4% (inactive)
8,C=C(C)[C@H]1CC/C(C)=C/CC[C@]2(C)O[C@H]2CC/C(C=O)=C\C1O (stereo not given in full),113% (inactive)
9,O=C(C=C=Nc1ccccc1)C(=O)N=C=Cc1ccccc1,-82.5% (active)
10,Nc1c2ccccc2nc2ccccc12 (tested in a mixture with another compound),-22.3% (active)
11,COc1cc([C@@H]2c3cc4c(cc3C(O[C@@H]3O[C@@H]5CO[C@@H](c6cccs6)OC5[C@H](O)[C@H]3O)C3COC(=O)[C@@H]32)OCO4)cc(OC)c1O (stereo not given in full),-53.7% (active)
12,COc1ccc2[nH]cc(/C=C3/C(=O)Nc4ccc(F)cc43)c2c1,81.5% (inactive)
13,Cc1cc2c(C#N)n3c(c2cc1C)C(=O)C(c1ccccc1)Oc1ccccc1-3 (stereo not given),-35.7% (active)
14,C/C(=C\CCc1ccsc1)CC/C=C(\C)CCCN1CCN(CCO)CC1,71.5% (inactive)
15,COc1cc(C2NC(c3ccc(Cl)cc3)C(C)C(=NC(=O)c3cnccn3)C2C)cc(OC)c1OC (stereo not given),85.4% (inactive)
16,CCOC(=O)/C(=C/c1ccccc1)C(=O)c1ccccc1,67.6% (inactive)
17,CCC(C)(C)C(=O)O[C@H]1C[C@@H](C)C=C2C=C[C@H](C)[C@H](CC[C@@H]3C[C@@H](O)CC(=O)O3)[C@H]21,8.21% (active)
18,CCOC(=O)c1c2c(c(C)n1Cc1ccccc1)-c1nc(N)ncc1CC2,96.7% (inactive)
19,O=NC1CC=CCC1c1ccccc1 (stereo not given),109% (inactive)
20,COC(=O)[C@]1(C(C)C)N[C@H](c2cn(-c3ccccc3)nc2-c2ccccc2)[C@@H]2C(=O)N(c3ccc(Cl)cc3)C(=O)[C@@H]21,81.4% (inactive)
